Hits are enriched below; roughly 12% of the tested compounds scored in any of these assays.
WT yeast gro inh: growth inhibition of WT strain, primary screen, mitochondrial fusion inhibitor project, WT and mutant strains, chemical genetic | mitochondrial fusion phenotypic screen | inhibition, % at 10 µM | hit rate 2.1% among 190,000; in the data active means inhibition above about 58%; tested in S. cerevisiae
Lmaj promast: Leishmania major promastigote growth inhibition, primary screen | inhibition, % at 10 µM | Leishmania major promastigotes, resazurin fluorescence viability | AID 1063, 2008 | hit rate 9% among 200,000; in the data active means inhibition above about 50%;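 further: promastigotes grown with compound for 44 hours at 28 °C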
Insulin prom up: insulin promoter activators in MIN6 cells, imaging, high-content screening, mouse beta cells. hit rate 0.3% among 190,000. z-score at 5 µM. MIN6 insulin promoter-GFP reporter; active compounds read high;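 active means z-score above 3 at 5 µM with at least 500 cells counted in the well; inconclusive means wells under 500 cells, flagged as cytotoxic or low count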
Insulin prom inh: inhibitors of insulin promoter-driven GFP, primary screen, imaging, TRM-6 cells (human fetal islet line), eGFP reporter, cell count. inhibition, % at 2 µM. hit rate 0.9% among 130,000. reporter expression induced with tamoxifen;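 active means inhibition above the mean plus 3 SD, with well images judged a real hit on visual review, cut at about 60% in these data, passing the limit was not always enough; inconclusive means inhibition over the cutoff but images rejected on review; inactive means inhibition not above the cutoff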
ROMK primary: ROMK potassium channel modulators, primary screen, cell-based, thallium flux, MLSMR library. ATP-sensitive inward rectifier potassium channel 1 (Homo sapiens), P48048. Tet-inducible ROMK, thallium flux fluorescence; actives lie on both sides. B-score at 10 µM. hit rate 2% among 130,000;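 active means signal ratio slope over the read window, or its plate-corrected B-score, at least 3 SD from the plate mean, either direction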;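 further: B-score of the F/F0 ratio slope over 7 to 12 s after thallium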
Target sequence (P48048 whole entry, looked up): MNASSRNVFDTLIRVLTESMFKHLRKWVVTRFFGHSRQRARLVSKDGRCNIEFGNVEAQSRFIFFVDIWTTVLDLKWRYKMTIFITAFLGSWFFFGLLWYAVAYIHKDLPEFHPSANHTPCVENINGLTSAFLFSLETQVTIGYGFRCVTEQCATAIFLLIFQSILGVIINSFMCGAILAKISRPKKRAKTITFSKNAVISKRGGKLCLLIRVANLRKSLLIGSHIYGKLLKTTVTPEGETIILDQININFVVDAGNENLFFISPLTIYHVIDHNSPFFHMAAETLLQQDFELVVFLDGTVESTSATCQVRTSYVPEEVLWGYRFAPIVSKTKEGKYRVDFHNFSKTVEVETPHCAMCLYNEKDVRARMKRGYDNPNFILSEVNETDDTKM
KCC2 mod: KCC2 cotransporter modulators, thallium flux, primary screen, cell-based, HEK293 KCC2, FluoZin-2 fluorescence, MLSMR; Solute carrier family 12 member 5 (Homo sapiens), Q9H2X9; KCC2 cells, thallium flux FluoZin-2 fluorescence; B-score of Tl+ flux slope (higher = more flux/activation; lower = inhibition) at 10 µM; hit rate 2.2% among 190,000;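 active means thallium flux slope and its plate-corrected score both differing from the plate sample mean at a set confidence after two filtering rounds, in either direction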;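 further: slope of fluorescence scaled to starting intensity during 10 to 20 s after thallium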
* marks the source's active call; other numbers are inactive results; ? = inconclusive; . = not tested or not shown.

SMILES	WT yeast gro inh	Lmaj promast	Insulin prom up	Insulin prom inh	ROMK primary	KCC2 mod
CC(C)(C)NC(=O)COc1ccc(CNCc2cccnc2)cc1	-9	89*	-0.06	.	1.2	-0.0021
CC(=O)n1nc(-c2ccccc2)nc1NCc1ccc(F)cc1	-8	-1	-0.08	50	.	0.37
Cc1cc(C)cc(NC(=S)/C(=C(\[O-])c2ccc(Cl)cc2Cl)[n+]2ccccc2)c1	6	27	0.56	-25	-0.18	1.2
CCCC(O)(CCC)C(=O)NNc1ccc(C)cc1	.	.	-0.05	.	.	0.49
COc1ccccc1C(=O)N1CCN(c2cccc(Cl)c2)CC1	9	1	.	.	1	-2.6
CCCCNC(=S)N1CCn2cccc2C1c1ccc(F)cc1 (centres undefined)	61*	52*	-0.01	.	0.12	1
Cc1cccc(CSCCNC(=O)COc2ccc(Cl)cc2)c1	-13	22	0.15	-83	.	0.36
CC(C)NCCCCOc1cccc(Br)c1	-2	99*	-0.22	-23	-1.4	-1.4
COc1cccc(/C=C/C(=C2\C(=O)N(c3ccccc3)N=C2C)c2ccc(Br)cc2)c1OC	.	99*	.	30	.	0.35
COc1ccc(NC(C)C(=O)Nc2cc(C(F)(F)F)ccc2N2CCOCC2)c(OC)c1 (centres undefined)	49	72*	-0.49	7	.	-1
CCN(CC)S(=O)(=O)c1ccc(/C=C/C(=O)OCC(=O)NCc2ccc3c(c2)OCO3)cc1	-17	-9	-0.27	.	-0.42	-0.37
Cn1c(/C=N/O)nc2ccccc21	.	.	-0.01	.	.	0.34
Cc1ccc(Cl)cc1NC(=S)N1CCC(c2ccccc2)C1 (centres undefined)	59*	19	0.76	.	.	-2.6
CCCC(=O)n1nc(-c2cccnc2)nc1N	3	0	0.16	94*	.	-0.014
CC(C)Nc1nc2c(c(=O)n(C)c(=O)n2C)n1C	.	.	-0.07	.	.	-0.26
Cc1ccc(C)c(N2CCN(C(=O)CCCN3C(=S)NC(C)(C)CC3C)CC2)c1 (centres undefined)	-7	45	.	-38	-1.2	0.32
Cc1cc(-c2sccc2Br)nc(-n2cccc2)n1	69*	-3	-0.48	.	0.18	-0.36
O=C(Nc1nc(-c2nc3ccccc3s2)cs1)c1ccc(S(=O)(=O)N2CCOCC2)cc1	-5	52*	-1.5	.	.	0.54
CC(C)c1nc(N2CCN(C(=O)c3ccco3)CC2)c2c3c(sc2n1)CCCC3	81*	38	-0.75	39	.	0.0053
COc1cccc(/C=C/C(=O)c2cccc([N+](=O)[O-])c2)c1OC	-13	100*	0.04	.	0.69	0.4
Cc1ccnc(NC(=O)c2cc([N+](=O)[O-])cc([N+](=O)[O-])c2)c1	-12	67*	0.35	25	0.1	2
COC(=O)c1ccc(NC(=O)CSC2=Nc3ccccc3C3CC=NN23)cc1 (centres undefined)	10	55*	.	-5	-0.93	-0.31
Cc1cc(/C=N/O)c(C)n1-c1ccc(Br)cc1	0	6	0.1	-12	0.15	-0.22
Cc1ncc(CN2CCN(Cc3ccc(F)cc3)C(CCO)C2)s1 (centres undefined)	10	-3	-0.25	-22	0.14	-0.059
CCOC(=O)CSC1=C(C#N)C(c2ccc(OC)cc2)C2=C(CC(C)(C)CC2=O)N1 (centres undefined)	24	4	-0.02	42	-1.6	-0.55
SMILES	WT yeast gro inh	Lmaj promast	Insulin prom up	Insulin prom inh	ROMK primary	KCC2 mod
NC1=NC(=O)/C(=C/c2c(OS(=O)(=O)c3ccc(Cl)cc3)ccc3ccccc23)S1	5	61*	-0.2	-5	1.1	0.41
CCCc1cc(C(=O)Cc2ccc(F)cc2)c(O)cc1O	82*	-2	0.36	-269	-1.9	-1.6
O=C(NCc1ccco1)c1ccc(N2CCOCC2)c([N+](=O)[O-])c1	7	-4	-0.47	14	0.74	0.79
CC(=O)Nc1cc(NC(=O)C2C3C=CC(C3)C2C(=O)O)ccc1Cl (centres undefined)	5	-4	.	31	.	-2.1
CC(=O)Nc1ccc(C(=O)OCc2ccc(F)cc2Cl)cc1	70	13	0.07	-19	0.0021	-0.8
CC(C)C(=O)NC(=S)Nc1ccc(S(=O)(=O)N2CCN(C)CC2)cc1	-13	87*	-0.09	-19	0.39	0.063
CCCCOc1c(C(=O)Nc2ccccc2)nnn1-c1ccccc1	8	19	-1.6	.	.	.
CCCCCCCNC(=O)c1ccc(N2CCC3(CC2)OCCO3)c([N+](=O)[O-])c1	38	94*	-0.03	-43	-0.92	0.15
O=C(c1cc([N+](=O)[O-])ccc1N1CCN(S(=O)(=O)c2ccc(Cl)c(Cl)c2)CC1)N1CCOCC1	-9	9	-0.71	-20	-0.079	-0.43
COc1ccc(NC(=O)Nc2ccc(Cc3ccncc3)cc2)cc1OC	-16	96*	1.3	.	-0.85	.
Cc1nc(/C=[N+](\[O-])C(C)(C)/C=N/O)n(O)c1C	10	-3	0.82	17	.	0.22
O=C(CNC(=O)C(c1ccccc1)c1ccccc1)N/N=C/c1ccc(O)cc1O	.	.	-0.07	.	.	0.06
Fc1ccc(-c2cc3nc(-c4ccccc4)cc(N4CCN(CCN5CCOCC5)CC4)n3n2)cc1	-9	77*	-0.77	-9	.	-0.41
COc1ccc2c(c1)c1nnc(SC)nc1n2C	47	96*	0.54	.	0.018	0.93
COc1ccc(C(=O)OCc2nc(N)nc(Nc3ccccc3C)n2)cc1OC	0	3	1.5	.	0.54	-0.48
O=C1CC(c2cccc(Cl)c2)c2cc3c(cc2N1)CCC3 (centres undefined)	8	7	-1.1	.	.	0.045
CC1(C)CC(NC(=O)C(=O)NCCc2ccc(Cl)cc2)CC(C)(C)N1	-13	1	-0.36	.	.	1.5
CN(c1ccccc1)S(=O)(=O)c1ccc(C(=O)Nc2nnc(C3CC3)o2)cc1	15	98*	-1.9	0	0.084	-1.3
COc1ccc(/C=C/C(=O)c2ccc(O)cc2)cc1COc1ccc(F)cc1	90*	97*	0.23	16	.	.
Nc1nc2ccc(S(=O)(=O)N3CCCCC3)cc2s1	70*	14	-0.09	.	.	0.59
COc1ccc(-c2cc(-c3ccc(O)cc3)nc(N)c2C#N)cc1OC	4	65*	-0.91	.	2	-1.9
COc1cc([N+](=O)[O-])ccc1Nc1nc(C)cc(C)n1	-7	4	-0.96	.	-1.8	-1
COC(=O)/C=C1/SC(=NC(=O)c2ccccc2)NC1=O	-7	33	0.61	.	.	0.65
CCOc1ccccc1N(C(=O)c1snc(C(N)=O)c1N)C(C(=O)NC1CCCC1)c1ccco1 (centres undefined)	-6	76*	-1.4	.	.	-1.3
Cc1ccc(N2C(N)=C(C#N)C(c3cccs3)C3=C2CC(C)(C)CC3=O)cc1 (centres undefined)	-3	98*	0.35	-3	0.57	.
CCOC(=O)C1=C(CNCCc2ccc(Cl)cc2)NC(=O)NC1c1ccc2c(c1)OCO2 (centres undefined)	55	80*	-0.73	0	.	-0.47

Bioassay records: PubChem BioAssay, several laboratories
